Assay [1] is described as follows: qHTS profiling of the MIPE4 collection as inhibitors of Plasmodium falciparum (DD2) proliferation (AID 743345; call rule not given here). The following applies: P. falciparum Dd2 in erythrocytes, SYBR Green DNA, 72 h; at 28.5 µM (top of the series) unless noted. In a few lines: (§1)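 Erythrocytes infected with P. falciparum (0.3% parasitemia, 2.5% hematocrit) incubated with compounds 72 h at 37 C, 5% CO2. Lysis with saponin/Triton buffer containing SYBR Green I, overnight at room temperature in the dark; DNA fluorescence (485/535 nm) normalised to 0.29 uM artemisinin and DMSO.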
On the technique in general: qHTS replaces the single test concentration by a dilution series.

Assay [2] is described as follows: qHTS profiling of the MIPE4 collection as inhibitors of Plasmodium falciparum (DD2) proliferation (Rep 2) (AID 743346; call rule not given here). The conditions noted are these: P. falciparum Dd2 in erythrocytes, SYBR Green DNA, 72 h; at 28.5 µM (top of the series) unless noted. In a few lines:
as §1

The nature of assay [3]: qHTS profiling of the MIPE4 collection as inhibitors of Plasmodium falciparum (HB3) proliferation (AID 743347; call rule not given here;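 also: plate controls were DMSO vehicle wells for no effect and artemisinin wells for full effect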). The conditions noted are these: P. falciparum HB3 in erythrocytes, SYBR Green DNA, 72 h; at 28.5 µM (top of the series) unless noted. In a few lines: as §1
The nature of assay [4]: High-throughput drug toxicity screening in the BPDCN cell line Cal-1 (AID 1224825; call rule not given here). The following applies: Cal-1 BPDCN cell viability, qHTS; at 45.8 µM (top of the series) unless noted. In a few lines:
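500 Cal-1 cells/well, RPMI + glutamine + 10% FBS (phenol red-free); cpd added by pin tool; 48 h, 37C, 5% CO2; CTG 15 min RT, lumi read. Normalised: DMSO 100%, bortezomib 9.2 uM 0%.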

Assay [5] is described as follows: qHTS assay for measurement of the activity of small molecule inhibitors on Zika virus induced Caspase-3 activity in human iPSC derived neural progenitor cells (hNPCs) (AID 1224857). Also: % of control where 0% means no effect; nearly all actives have a fitted effect of over 65% in size. The method in brief:
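Zika virus (2 FFU/cell) infection of human iPSC-derived NPCs, 6 h, following 1 h compound preincubation. Read-out: Caspase-Glo 3/7 luminescence.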

Assay [6] can be described thus: qHTS Screen of the MIPE 4.0 Collection Against Ewings Sarcoma (RDES) (AID 1259252). Also: nearly all actives have a fitted effect of over 35% in size. Also: potency is read from the fitted curve at half-maximal effect. The method in brief:
(§2)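 CellTiter-Glo luminescence after 48 h compound exposure (titration) gave viability; percent activity used DMSO-treated cells as no inhibition and medium-only wells as full inhibition. Cells grown in RPMI/5% FBS, dosed 4 h post-seeding.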

A short description of assay [7]: qHTS Screen of the MIPE 4.0 Collection Against Ewings Sarcoma (TC71) (AID 1259253). Also: nearly all actives have a fitted effect of over 40% in size. Also: potency is read from the fitted curve at half-maximal effect. The method in brief:
as §2

Assay [8] can be described thus: Identifying Small Molecule Inhibitors of Pancreatic Cancer Stem Cells (SN12C, Adherent) (AID 1259358).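 Also: potency is read from the fitted curve at half-maximal effect; cell survival measured after 48 h of compound exposure.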 In a few lines:
(§3)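 Cytotoxicity read by CellTiter-Glo luminescence after 48 h compound exposure at 37C; percent activity scaled between DMSO-treated cells and cell-free wells. Spheroid formats used cells pre-formed 14 days in stem cell media on hydrogel.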

Assay [9] is described as follows: Identifying Small Molecule Inhibitors of Pancreatic Cancer Stem Cells (A278, Adherent) (AID 1259361). Also: nearly all actives have a fitted effect of over 35% in size. In a few lines: as §3
Assay [10] in a line: P-glycoprotein substrates identified in KB-3-1 adenocarcinoma cell line, qHTS therapeutic library screen (AID 1346986).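 Also: potency is read from the fitted curve at half-maximal effect; potency is for cytotoxicity meaning loss of cell viability; nearly all actives have a fitted effect of over 60% in size.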 In a few lines: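 Cells seeded 500/well in DMEM/10% FCS; compounds pinned in dose-response; 72 h incubation; CellTiter-Glo added, 5 min, luminescence. KB-8-5-11 run ±tariquidar to test reversal of P-gp resistance.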
Assay [11] in a line: qHTS assay for measurement of the activity of small molecule inhibitors on Zika virus induced Caspase-3 activity in human astrocytoma cells (AID 1224859).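 Also: plate controls were ZIKV-infected untreated cells for no effect and uninfected cells for full effect.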 The method in brief:
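Caspase activation in ZIKV-infected SNB-19 cells (2 FFU/cell, 6 h) measured by Caspase-Glo 3/7 luminescence after 30 min RT; compound pre-incubated 1 h; normalised to uninfected and infected controls.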

A short description of assay [12]: qHTS Screen of the MIPE 4.0 Collection Against Ewings Sarcoma (TC32) (AID 1259256). Also: nearly all actives have a fitted effect of over 45% in size. Also: potency is read from the fitted curve at half-maximal effect. In a few lines: as §2
Assay [13] in a line: qHTS assay to identify small molecule inhibitors of chordoma cells - UCH-1 (AID 1259355). Also: % is scaled to controls: 0 for no effect and ±100 for the full control effect; nearly all actives have a fitted effect of over 55% in size. In a few lines: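 Seed 800 cells per well; incubate overnight at 37 C, 5% CO2. Add test compounds (15 concentrations), then the auranofin–topoisomerase-agent combination. Incubate 48hr, add CellTiter-Glo, wait 30min, read luminescence.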
Assay [14] in a line: qHTS assay to identify small molecule inhibitors of chordoma cells - UCH-2 (AID 1259356). Also: % is scaled to controls: 0 for no effect and ±100 for the full control effect.
A short description of assay [15]: qHTS Screen of the MIPE 4.0 Collection Against Ewings Sarcoma (EW8) (AID 1259255). Also: nearly all actives have a fitted effect of over 35% in size. Also: potency is read from the fitted curve at half-maximal effect.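 As to viability: 100% = DMSO-treated cells and 0% = medium-only wells without cells.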 The method in brief: as §2

Results filed as inconclusive are left out. Active and inactive are the calls of the source. Unless noted, calls follow the shape of the dose curve; as a rule, active = well fitted curve in the direction sought with a large enough effect; inconclusive = small, poorly fitted or top-dose-only effect, or another doubt; inactive = no such curve, though single readings can be large; an effect the other way counts as inactive or inconclusive.

Data on nine compounds can be found in PubChem BioAssay (NCATS).

In assay [1], `COc1cc(Nc2c(C#N)cnc3cc(OCCCN4CCN(C)CC4)c(OC)cc23)c(Cl)cc1Cl` showed a parasite growth remaining, % of DMSO control (lower = more inhibition) of 10.9%. The parasite growth, % of control (lower = inhibition) in assay [2] is 14.7%. The compound further yielded a growth, % of control in assay [3] of 3.88%. In addition, the viability (% of control) in assay [4] stood at 3.18%. Besides, in assay [5], the Potency result is “inactive”. The Potency in [6] is 3.32 µM (active); in assay [7], 18.7 µM (active); in assay [8] it was 26.4 µM (active); in assay [10], 18.4 µM (active). Also, the IC50 (viability decrease) in assay [9] was 23.5 µM (active).

Turning to `CN(C)C(=O)COC(=O)Cc1ccc(OC(=O)c2ccc(N=C(N)N)cc2)cc1`, in assay [1], the parasite growth remaining, % of DMSO control (lower = more inhibition) was found to be 93%. In assay [2], the parasite growth, % of control (lower = inhibition) stood at 43%. The growth, % of control in assay [3] came out at 101%. Further, the viability (% of control) in assay [4] amounted to 104%. For the same compound, the Potency entry in assay [5], in [11], in assay [13] and in [14] was “inactive” each time. In addition, the Potency in [6] was 16.6 µM (active); in assay [12], 0.0469 µM (active).

In turn, `O=c1c(O)c(-c2cc(O)c(O)c(O)c2)oc2cc(O)cc(O)c12` yielded a parasite growth remaining, % of DMSO control (lower = more inhibition) in assay [1] of 85.3%. In [2], the parasite growth, % of control (lower = inhibition) came out at 111%. In addition, in [3], the growth, % of control was 106%. The viability (% of control) in [4] came to 111%. The Potency entry in assay [5], in assay [7] and in [12] was “inactive” throughout. For the same compound, the Potency in assay [6] is 16.6 µM (active).

For the compound `NNc1nncc2ccccc12`, in [1], the parasite growth remaining, % of DMSO control (lower = more inhibition) is 92.8%. Besides, the parasite growth, % of control (lower = inhibition) in assay [2] came out at 116%. The growth, % of control in [3] was 95.2%. Further, the viability (% of control) in assay [4] came out at 104%. Also, the Potency result in [5], in assay [11], in assay [6], in assay [7], in assay [15] and in assay [12] was “inactive” throughout. For the same compound, the Potency result in assay [13] and in assay [14] was “inactive” each time.

`O=c1cc(N2CCOCC2)oc2c(-c3ccccc3)cccc12` yielded a parasite growth remaining, % of DMSO control (lower = more inhibition) in assay [1] of 96%. In addition, in [2], the parasite growth, % of control (lower = inhibition) stood at 78.4%. In assay [3], this compound yielded a growth, % of control of 36.7%. Further, the viability (% of control) in assay [4] was determined as 36.2%. In assay [5], the Potency entry is “inactive”. Besides, the figures for the Potency in [6], in assay [7] and in assay [15] were 13.2 µM (active), 18.7 µM (active) and 18.7 µM (active), respectively.

Turning to `Nc1nc(N)c(N=O)c(OCC2CCCCC2)n1`, the parasite growth remaining, % of DMSO control (lower = more inhibition) in assay [1] amounted to 79.9%. Besides, the parasite growth, % of control (lower = inhibition) in assay [2] was determined as 32.9%. Besides, in assay [3], the growth, % of control was 36.5%. For the same compound, the viability (% of control) in [4] stood at 15.6%. Further, the Potency result in assay [5] and in assay [11] was “inactive” throughout. Moreover, the Potency in [6] is 14.8 µM (active); in assay [7], 16.6 µM (active); in [15] it was 18.7 µM (active); in assay [12] it was 9.35 µM (active).

In turn, `N=C(N=C(N)N)N1CCOCC1` gave a parasite growth remaining, % of DMSO control (lower = more inhibition) in [1] of 96.2%. Also, in [2], the parasite growth, % of control (lower = inhibition) amounted to 93.1%. The growth, % of control in assay [3] came out at 101%. In addition, the viability (% of control) in assay [4] came out at 127%. The Potency entry in assay [5], in assay [11], in [13] and in assay [14] was “inactive” throughout.

For `Cc1cccc(CN2CCN(C(c3ccccc3)c3ccc(Cl)cc3)CC2)c1` (stereo not drawn), in assay [1], the parasite growth remaining, % of DMSO control (lower = more inhibition) was determined as 7.56%. The parasite growth, % of control (lower = inhibition) in [2] worked out at 22.6%. Further, in [3], the growth, % of control amounted to 9.08%. Further, the viability (% of control) in assay [4] was found to be 94%. Also, the Potency entry in assay [5], in [13] and in assay [14] was “inactive” each time. Further, the Potency in [6] was 20.9 µM (active); in assay [12], 13.2 µM (active).

`CN1CCC(=C2c3ccccc3CCc3sccc32)CC1` had a parasite growth remaining, % of DMSO control (lower = more inhibition) in assay [1] of 50.7%. Besides, in assay [2], the parasite growth, % of control (lower = inhibition) is 14.9%. Further, the growth, % of control in assay [3] came out at 8.17%. Further, the viability (% of control) in [4] came out at 69%. Moreover, the Potency result in [5], in assay [11], in assay [13] and in assay [14] was “inactive” throughout.
